Entries with a potency or affinity are not part of this list. Activity calls are given as the source filed them.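 The calls were made as follows: active = every repeat run showing a signal drop whose fitted half-maximal concentration is at most twice the top tested concentration; inconclusive = repeat runs disagree, or flat partial drop, or poor fit; inactive = the rest.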

The test in a line: HEK293T cytotoxicity, dose response, cytotoxicity control for miR-122 modulator project, cell-based, activator set, cherry-pick (AID 720690). Particulars: HEK293T viability, CellTiter-Glo luminescence, 48 h; series mostly up to 26 µM. In general terms: In ATP-based viability assays light output follows the ATP content of the culture.
As for `CCCNC(=O)C[C@H]1CC[C@@H]2[C@@H](COc3ccc(NC(=O)c4ccc(C(F)(F)F)cc4)cc3C(=O)N2C)O1`, the outcome was inactive. For the compound `C[C@@H]1CN([C@@H](C)CO)S(=O)(=O)c2ccc(-c3ccccc3)cc2O[C@@H]1CN(C)C(=O)c1ccc2c(c1)OCO2`, the compound was called inactive. The same measure for `CCN(CC)CCNc1nc(-c2ccccc2)nnc1C(F)(F)F`: “inactive”. `Oc1ccc(-c2nc(-c3ccc(O)c(O)c3)cs2)cc1`: the compound was classed as inactive. The same measure for `Cc1ccccc1NCN1C(=O)C2C3C=CC(C3)C2C1=O` (centres undefined): “inactive”; for `CN1C(=O)c2cc(NC(=O)C3CC3)ccc2OC[C@@H]2O[C@H](CC(=O)NCCN3CCCC3)CC[C@H]21`: “inactive”. In the case of `CCNC(=O)C[C@@H]1CC[C@@H]2[C@H](COc3ccc(NC(=O)Nc4cccc(Cl)c4)cc3C(=O)N2C)O1` it was “inactive”; in that of `C[C@@H]1CN([C@@H](C)CO)C(=O)c2cccc(NC(=O)Nc3ccc4c(c3)OCO4)c2O[C@@H]1CN(C)Cc1ccc(Oc2ccccc2)cc1`, “inactive”; in that of `CCC(=O)N1[C@@H](CO)[C@@H](c2ccccc2)[C@@H]1CN(C(C)C)S(C)(=O)=O`, “inactive”. Turning to `COc1ccc(C(=O)N2C[C@H]3[C@@H](c4ccccc42)[C@@H](CO)N3C(=O)Cc2ccccn2)cc1`, the result was inactive. For the compound `CCc1nc2sc(C)c(C)c2c(=O)n1CCO`, the compound was classed as inactive. For `CCCC(=O)Nc1ccc2c(c1)C(=O)N(C)[C@@H]1CC[C@H](CC(=O)Nc3cn(C)nc3C)O[C@@H]1CO2`, the compound was classed as inactive.

As to `CO[C@@H]1CN(C)C(=O)c2cc(NC(=O)c3cccc(Oc4ccccc4)c3)ccc2OC[C@H](C)NC[C@@H]1C`, the result was inactive. In the case of `COCC(=O)Nc1ccc2c(c1)C(=O)N(C)[C@@H]1CC[C@H](CC(=O)NCc3ccccc3F)O[C@H]1CO2` it was “inactive”.

Regarding `CN1C(=O)c2cc(NC(=O)c3cccc(F)c3)ccc2OC[C@@H]2O[C@H](CC(=O)O)CC[C@H]21`, the compound was classed as inactive. Regarding `O=C(Nc1ncc(Cc2cccc(C(F)(F)F)c2)s1)c1ccc(-c2cccc([N+](=O)[O-])c2)o1`, the outcome was inactive. For `CN1C[C@H]2[C@@H](c3ccccc31)[C@@H](CO)N2C(=O)C1CCOCC1`, the compound was called inactive.

With `COc1ccc(S(=O)(=O)N(C)C[C@@H]2Oc3cc(-c4cccc(F)c4)ccc3S(=O)(=O)N([C@H](C)CO)C[C@H]2C)cc1`, the result was inactive. Turning to `O=C(c1cccc(F)c1)N1C[C@@H]2[C@H](c3ccccc31)[C@H](CO)N2C(=O)Cc1ccccc1`, the result was inactive. As to `COc1ccc(CNC(=O)NCCc2c[nH]c3ccccc23)cc1`, the result was inactive. `C/C=C/c1ccc([C@H]2[C@@H](CO)N(C(=O)COC)[C@H]2CNC(=O)CC)cc1`: the call was inactive. Turning to `C/C=C/c1ccc([C@H]2[C@@H](CO)N(C(=O)C3CC3)[C@H]2CNC(=O)NC(C)C)cc1`, the compound was classed as inactive. As for `O=C(CSc1nc2ccccc2s1)N1CCOCC1`, the call was inactive. The same measure for `Cc1cc(NS(=O)(=O)c2ccc(NC(=O)C(CC(C)C)N3C(=O)c4ccccc4C3=O)cc2)nc(C)n1` (centres undefined): “inactive”; for `Cc1ccccc1NC(=O)Nc1ccc2c(c1)C(=O)N(C)[C@H]1CC[C@@H](CC(=O)O)O[C@H]1CO2`: “inactive”. On to `CN1C(=O)c2cc(NC(=O)c3cccs3)ccc2OC[C@@H]2O[C@H](CC(=O)NCC(F)(F)F)CC[C@H]21`, for which the call was inactive. For `COC(=O)C[C@H]1CC[C@H]2[C@H](COc3ccc(NS(=O)(=O)c4ccc(F)cc4)cc3C(=O)N2C)O1`, the compound was called inactive.

Take `CCC(=O)N1[C@H](CN(C(C)C)S(C)(=O)=O)[C@H](c2ccccc2)[C@@H]1CO`: the compound was classed as inactive.

Consider `COCCNC(=O)C[C@H]1CC[C@@H]2[C@H](COc3ccc(NC(=O)C4CCOCC4)cc3C(=O)N2C)O1`, for which the result was inactive.

As to `CCN(C[C@@H]1[C@@H](c2ccccc2)[C@@H](CO)N1S(C)(=O)=O)C(=O)C1CC1`, the result was inactive. `CCCNC(=O)C[C@H]1CC[C@H]2[C@@H](COc3ccc(NC(=O)c4cc(F)cc(F)c4)cc3C(=O)N2C)O1`: the compound was called inactive.

`CN(Cc1ccccc1)C(=O)COC(=O)c1ccccc1Nc1ccccc1`: the outcome was inactive. The same measure for `CNC(=O)C[C@@H]1CC[C@H]2[C@@H](COc3ccc(NC(=O)NC(C)C)cc3C(=O)N2C)O1`: “inactive”.

In the case of `C/C=C/c1ccc([C@@H]2[C@@H](CO)N(Cc3ccccn3)[C@H]2CNC(=O)CC)cc1`, the compound was classed as inactive. Take `C[C@@H]1CN([C@@H](C)CO)C(=O)c2cccc(NS(C)(=O)=O)c2O[C@H]1CN(C)S(=O)(=O)c1ccc(Cl)cc1`: the result was inactive.

Consider `O=C(CC(F)(F)F)N1C[C@H]2[C@@H](c3ccccc31)[C@H](CO)N2C(=O)Cc1cccnc1`, for which the outcome was inactive. Turning to `C[C@@H]1CN([C@H](C)CO)S(=O)(=O)c2ccc(C#CC3CC3)cc2O[C@@H]1CN(C)C(=O)c1cccc(F)c1`, the call was inactive. In the case of `COC(=O)C[C@@H]1CC[C@H]2[C@@H](COc3ccc(NC(=O)c4ccc(F)c(F)c4)cc3C(=O)N2C)O1` it was “inactive”; in that of `CN(C)CCNC(=O)C1CC(=O)N(c2ccc(F)c(Cl)c2)C1` (centres undefined), “inactive”.
